Experimental data published in PubChem BioAssay (Tox21).
Inconclusive results are not listed. Active and inactive are the calls of the source. Unless noted, calls follow the shape of the full dose curve.

Legend:
[1] = Nuclear factor erythroid 2-related factor 2/antioxidant responsive element (Nrf2/ARE) small molecule agonists: qHTS cell viability counter screen in human keratinocytes (AID 1919968; active = well fitted curve in the direction sought with a large enough effect in the repeat runs; an effect the other way counts as inactive or inconclusive; also: nearly all actives have a fitted effect of over 55% in size; also: potency is read from the fitted curve at half-maximal effect)
Outline: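 Viability counter-screen: KeratinoSens reporter cells, DMSO-delivered compounds, 23 h at 37 C, CellTiter-Fluor fluorescence.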

[2] = Nuclear factor erythroid 2-related factor 2/antioxidant responsive element (Nrf2/ARE) small molecule agonists: luciferase reporter gene qHTS assay in human keratinocytes (AID 1919969); also: nearly all actives have a fitted effect of over 35% in size; also: potency is read from the fitted curve at half-maximal effect
[3] = molecular target: Gonadotropin-releasing hormone receptor (Homo sapiens) (UniProt P30968); assay: Human gonadotropin-releasing hormone receptor (GnRHR) small molecule agonists, calcium flux assay in GnRHR-HEK293 cells (AID 1920063); also: nearly all actives have a fitted effect of over 35% in size; also: potency is read from the fitted curve at half-maximal effect
Outline: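 Tox21-format agonist screen using human GnRHR-expressing HEK293 cells and a fluorescent calcium dye; kinetic 3-min fluorescence reading after compound addition, 15-point concentration series run in triplicate.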

[4] = G protein-coupled receptor (GPCR) small molecule agonists, calcium flux assay: HEK293 wild type cell line counter screen (AID 1920065); also: potency is read from the fitted curve at half-maximal effect
Outline: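 In this agonist-mode screen, ATP is the positive control and DMSO the vehicle. Cells grow 18 h before a 1 h dye incubation at 37 C; signal is taken at Ex/Em 480/540 over 3 min.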

[5] = p53 small molecule agonists, cell-based qHTS assay with human liver microsomes (AID 1963577); also: potency is read from the fitted curve at half-maximal effect
Outline: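 With metabolic activation: human liver microsomes (0.5 mg/mL final) plus NADPH (0.5 mg/mL final) added alongside compounds to p53RE-bla cells; 16 h 37 C exposure; beta-lactamase read by LiveBLAzer fluorescence.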

[6] = p53 small molecule agonists, cell-based qHTS assay with rat liver microsomes (AID 1963578)
Outline: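 Metabolic activation by rat liver microsomes and NADPH, each 0.5 mg/mL final, added right after compounds to p53RE-bla reporter cells (4,000/well, plated 5 h earlier). 16 h at 37 C, then LiveBLAzer substrate for 2 h at room temperature in the dark; fluorescence read-out.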

[7] = p53 small molecule agonists, cell-based qHTS assay with human liver microsomes: qHTS cell viability counter screen (AID 1963579); also: nearly all actives have a fitted effect of over 45% in size; also: potency is read from the fitted curve at half-maximal effect
Outline: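 Metabolic activation used human liver microsomes and NADPH, both 0.5 mg/mL final, over 16 hours at 37 C on p53RE-bla cells (4,000/well). Cytotoxicity measured by CellTiter-Glo luminescence, 30 min at room temperature.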

[8] = p53 small molecule agonists, cell-based qHTS assay: qHTS cell viability counter screen (AID 1963581); also: nearly all actives have a fitted effect of over 45% in size; also: potency is read from the fitted curve at half-maximal effect
Outline: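 Compounds are pinned onto HCT-116 p53RE-bla cells and left 16 h at 37 C. Following the reporter FRET read, ATP is quantified by CellTiter-Glo luminescence after 30 min at room temperature.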

[9] = molecular target: 5-hydroxytryptamine receptor 2A (Homo sapiens) (UniProt P28223); assay: 5-hydroxytryptamine receptor 2A (HTR2A) small molecule antagonists, cell-based qHTS assay (AID 1963586); also: nearly all actives have a fitted effect of over 45% in size
Outline: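 Antagonist-mode intracellular calcium assay: DOI (4 nM) added after 5 min compound pre-incubation at room temperature to dye-loaded HTR2A-CHO cells. Fluorescence followed for 3 min, sampled every second.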

[10] = molecular target: 5-hydroxytryptamine receptor 2A (Homo sapiens) (UniProt P28223); assay: 5-hydroxytryptamine receptor 2A (HTR2A) small molecule agonists, cell-based qHTS assay (AID 1963587); also: nearly all actives have a fitted effect of over 30% in size; also: potency is read from the fitted curve at half-maximal effect
Outline: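 CHO cells stably expressing human HTR2A, plated 18 h, loaded with calcium dye 1 h at 37 C. Agonist mode: compounds added and intracellular calcium fluorescence recorded kinetically for 2 min at 1 sec intervals.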

[11] = molecular target: Muscarinic acetylcholine receptor M1 (Homo sapiens) (UniProt P11229); assay: Cholinergic receptor muscarinic 1 (CHRM1) small molecule agonists, cell-based qHTS assay (AID 1963589); also: nearly all actives have a fitted effect of over 35% in size; also: potency is read from the fitted curve at half-maximal effect
Outline: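 Stable CHRM1-CHO cells (human receptor) were incubated 18 h, dye-loaded for 1 h at 37 C and exposed to test compounds for agonist activity, with calcium-dependent fluorescence followed kinetically.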

[12] = molecular target: D(2) dopamine receptor (Homo sapiens) (UniProt P14416); assay: Dopamine D2 receptor (DRD2) small molecule antagonists, cell-based qHTS assay (AID 1963595; active = well fitted inhibition curve with a large enough effect in the signal ratio in the repeat runs, with a control signal flat; the % refers to the signal ratio; also: potency is read from the fitted curve at half-maximal effect)
Outline: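 Antagonist mode in DRD2-HEK293 cells: after compound addition with 0.1 mM Ro20-1724, cells received quinpirole (12 nM) and NKH477 (200 nM) for 30 min at room temperature; HTRF cAMP read after 1 h detection.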

[13] = p53 small molecule agonists, cell-based qHTS assay with rat liver microsomes: qHTS cell viability counter screen (AID 1963580); also: nearly all actives have a fitted effect of over 45% in size; also: potency is read from the fitted curve at half-maximal effect
Outline: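 Viability is assessed in parallel with the p53 reporter read: HCT-116 p53RE-bla cells receive compounds plus rat microsomes and NADPH (0.5 mg/mL final apiece), incubate 16 h at 37 C, and then CellTiter-Glo luminescence is recorded.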

[14] = molecular target: Muscarinic acetylcholine receptor M1 (Homo sapiens) (UniProt P11229); assay: Cholinergic receptor muscarinic 1 (CHRM1) small molecule antagonists, cell-based qHTS assay (AID 1963588); also: nearly all actives have a fitted effect of over 40% in size
Outline: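 CHRM1-CHO calcium-flux assay, antagonist mode. Cells were seeded 18 h, dye-loaded 1 h at 37 C and given compound for 5 min at RT, then acetylcholine was added at 50nM. FDSS fluorescence was read 3 min; 15 concentrations, three runs.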

[15] = cAMP Responsive Elements (CRE) small molecule agonists, cell-based qHTS assay (AID 1963590)
Outline: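 FRET-based beta-lactamase readout (LiveBLAzer B/G, 2 h RT) quantified CRE activation in HEK 293T CRE-bla cells after 3 h treatment with DMSO-dissolved compounds.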

[16] = cAMP Responsive Elements (CRE) small molecule antagonists, cell-based qHTS assay (AID 1963591; active = well fitted inhibition curve with a large enough effect in the signal ratio in the repeat runs, not every such curve was filed as active; the % refers to the signal ratio; also: potency is read from the fitted curve at half-maximal effect)
Outline: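 qHTS in CRE-bla HEK 293T cells: compound in DMSO, then 0.25 uM NKH477 (final), 3 h at 37 °C/5% CO2; beta-lactamase FRET read-out after 2 h substrate incubation.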

[17] = molecular target: Beta-2 adrenergic receptor (Homo sapiens) (UniProt P07550); assay: Adrenergic beta2 receptor (ADRB2) small molecule antagonists, cell-based qHTS assay (AID 1963592); also: series mostly up to about 92 µM; nearly all actives have a fitted effect of over 50% in size
Outline: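 Cells (CHO, stable ADRB2 overexpression) incubated 18-20hr at 37C; compounds added from DMSO; agonist mix (1nM isoproterenol, 100uM IBMX, 25uM Ro-20-1724) added; 0.5hr RT; d2-cAMP and anti-cAMP-cryptate added; 1hr RT; 665/615 nm read.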

[18] = molecular target: D(2) dopamine receptor (Homo sapiens) (UniProt P14416); assay: Dopamine D2 receptor (DRD2) small molecule agonists, cell-based qHTS assay (AID 1963594); also: nearly all actives have a fitted effect of over 35% in size
Outline: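 HEK293 cells stably expressing human DRD2, pre-treated with PDE inhibitor Ro20-1724 (0.1 mM final) and compound 10 min at room temperature, then stimulated with NKH477 (200nM […]) for 30 min. cAMP read by HTRF (665/620 nm).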

[19] = molecular target: KiSS-1 receptor (Homo sapiens) (UniProt Q969F8); assay: Human kisspeptin (KISS1R) small molecule agonists, calcium flux assay in KISS1R-HEK293 cells (AID 1920064; active = well fitted curve in the direction sought with a large enough effect in the repeat runs; an effect the other way counts as inactive or inconclusive; also: potency is read from the fitted curve at half-maximal effect)
Outline: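 Intracellular calcium mobilization in KISS1R-HEK293 cells was recorded by fluorescence (Ex/Em 480/540) for 3 min following compound addition to cells pre-loaded 1 h with calcium dye.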

[20] = molecular target: Beta-2 adrenergic receptor (Homo sapiens) (UniProt P07550); assay: Adrenergic beta2 receptor (ADRB2) small molecule agonists, cell-based qHTS assay (AID 1963593);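 also: CHO cells stably overexpressing human ADRB2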
Outline: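 CHO cells stably over-expressing ADRB2 were plated overnight at 37C, then dosed with compounds plus a stimulation mix containing 100uM IBMX and 25uM Ro-20-1724 for 0.5hr at room temperature. cAMP was measured by HTRF competition, 1hr.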

Measured: Potency

Gonadotropin-releasing hormone receptor (Homo sapiens), sequence (P30968 whole entry, looked up): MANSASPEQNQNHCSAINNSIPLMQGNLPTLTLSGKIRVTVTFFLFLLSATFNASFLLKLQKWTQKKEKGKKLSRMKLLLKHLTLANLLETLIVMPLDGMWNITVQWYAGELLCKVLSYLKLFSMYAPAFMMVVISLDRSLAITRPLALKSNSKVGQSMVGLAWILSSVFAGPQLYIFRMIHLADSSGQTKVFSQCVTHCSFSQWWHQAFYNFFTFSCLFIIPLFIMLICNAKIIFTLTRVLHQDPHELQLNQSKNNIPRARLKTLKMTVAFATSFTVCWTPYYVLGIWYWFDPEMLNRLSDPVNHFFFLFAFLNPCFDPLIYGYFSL
KiSS-1 receptor (Homo sapiens), sequence (Q969F8 whole entry, looked up): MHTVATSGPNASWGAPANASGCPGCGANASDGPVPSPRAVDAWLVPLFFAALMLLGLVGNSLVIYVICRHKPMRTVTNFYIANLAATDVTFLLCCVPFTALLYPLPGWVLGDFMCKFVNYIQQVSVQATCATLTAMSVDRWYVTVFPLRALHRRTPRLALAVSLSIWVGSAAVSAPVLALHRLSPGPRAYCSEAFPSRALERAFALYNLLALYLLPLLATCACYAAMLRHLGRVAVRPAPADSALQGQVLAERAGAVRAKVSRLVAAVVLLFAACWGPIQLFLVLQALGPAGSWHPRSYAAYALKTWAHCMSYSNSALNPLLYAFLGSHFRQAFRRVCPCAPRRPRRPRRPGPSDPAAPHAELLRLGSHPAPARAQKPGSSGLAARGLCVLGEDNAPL
Muscarinic acetylcholine receptor M1 (Homo sapiens), sequence (P11229 whole entry, looked up): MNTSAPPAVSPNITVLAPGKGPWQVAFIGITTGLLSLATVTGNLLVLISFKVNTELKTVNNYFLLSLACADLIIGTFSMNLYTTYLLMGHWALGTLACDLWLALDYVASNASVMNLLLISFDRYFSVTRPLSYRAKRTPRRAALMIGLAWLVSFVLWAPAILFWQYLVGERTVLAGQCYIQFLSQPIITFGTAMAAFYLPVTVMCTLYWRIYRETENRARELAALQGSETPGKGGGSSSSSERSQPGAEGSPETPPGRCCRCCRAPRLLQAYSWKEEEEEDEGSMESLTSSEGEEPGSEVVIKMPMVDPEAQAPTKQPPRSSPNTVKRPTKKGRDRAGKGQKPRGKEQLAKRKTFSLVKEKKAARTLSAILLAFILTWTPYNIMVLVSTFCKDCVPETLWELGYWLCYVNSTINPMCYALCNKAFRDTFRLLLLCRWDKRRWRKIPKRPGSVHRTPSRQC
D(2) dopamine receptor (Homo sapiens), sequence (P14416 whole entry, looked up): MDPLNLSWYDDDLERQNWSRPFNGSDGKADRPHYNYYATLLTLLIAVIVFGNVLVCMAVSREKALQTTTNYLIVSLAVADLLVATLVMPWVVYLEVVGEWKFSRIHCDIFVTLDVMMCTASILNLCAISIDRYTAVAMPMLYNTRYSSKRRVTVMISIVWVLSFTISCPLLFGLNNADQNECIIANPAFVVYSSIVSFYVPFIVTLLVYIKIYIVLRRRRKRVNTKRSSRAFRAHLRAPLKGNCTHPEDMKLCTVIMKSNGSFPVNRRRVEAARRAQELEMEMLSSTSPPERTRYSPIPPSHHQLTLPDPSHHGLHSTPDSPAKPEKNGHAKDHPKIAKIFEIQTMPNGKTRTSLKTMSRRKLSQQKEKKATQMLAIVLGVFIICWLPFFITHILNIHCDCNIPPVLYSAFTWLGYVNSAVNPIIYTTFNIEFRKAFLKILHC
5-hydroxytryptamine receptor 2A (Homo sapiens), sequence (P28223 whole entry, looked up): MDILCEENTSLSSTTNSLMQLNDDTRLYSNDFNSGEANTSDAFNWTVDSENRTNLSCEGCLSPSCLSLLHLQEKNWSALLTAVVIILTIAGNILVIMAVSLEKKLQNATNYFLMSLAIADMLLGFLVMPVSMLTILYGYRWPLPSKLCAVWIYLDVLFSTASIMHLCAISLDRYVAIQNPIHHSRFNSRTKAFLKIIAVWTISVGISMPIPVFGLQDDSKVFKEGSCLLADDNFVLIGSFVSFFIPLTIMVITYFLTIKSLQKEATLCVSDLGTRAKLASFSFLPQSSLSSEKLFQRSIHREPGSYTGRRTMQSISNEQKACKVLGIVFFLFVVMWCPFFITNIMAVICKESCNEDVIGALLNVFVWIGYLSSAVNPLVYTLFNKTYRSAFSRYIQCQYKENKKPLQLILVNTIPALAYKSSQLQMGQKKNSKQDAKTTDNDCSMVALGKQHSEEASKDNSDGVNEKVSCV
Beta-2 adrenergic receptor (Homo sapiens), sequence (P07550 whole entry, looked up): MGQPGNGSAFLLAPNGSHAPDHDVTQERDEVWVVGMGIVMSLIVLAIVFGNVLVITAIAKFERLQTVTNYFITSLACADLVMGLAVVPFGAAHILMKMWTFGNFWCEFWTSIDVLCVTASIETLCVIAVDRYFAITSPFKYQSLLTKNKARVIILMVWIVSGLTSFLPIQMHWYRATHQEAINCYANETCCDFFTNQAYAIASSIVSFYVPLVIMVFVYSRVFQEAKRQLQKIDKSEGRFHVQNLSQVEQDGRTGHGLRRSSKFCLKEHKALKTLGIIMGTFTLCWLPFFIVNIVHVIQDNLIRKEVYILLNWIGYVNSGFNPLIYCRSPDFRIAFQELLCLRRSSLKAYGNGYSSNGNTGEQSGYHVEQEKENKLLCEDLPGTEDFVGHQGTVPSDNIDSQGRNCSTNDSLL

Cc1ccc(N(SC(F)(Cl)Cl)S(=O)(=O)N(C)C)cc1
active: [1] 27.3 µM | [2] 7.7 µM | [3] 34.7 µM | [4] 38.9 µM | [7] 16.2 µM | [10] 49 µM | [11] 49 µM | [12] 3.06 µM
inactive: [5] | [6] | [8] | [9]

Cc1cccc(OP(=O)(Oc2cccc(C)c2)Oc2cccc(C)c2)c1
not listed: [6] | [9] | [19] | [20]
inactive: all other assays above

CC1(C)COP(Oc2ccccc2)OC1
not listed: [4] | [5] | [6] | [13] | [16] | [20]
inactive: all other assays above

[Hg+2].[I-].[I-]
active: [1] 4.33 µM | [2] 1.22 µM | [3] 43.6 µM | [7] 4.58 µM | [13] 12.9 µM | [8] 18.2 µM | [10] 49 µM
inactive: [4] | [5] | [6] | [9] | [14]

O=CNC(N1CCN(C(NC=O)C(Cl)(Cl)Cl)CC1)C(Cl)(Cl)Cl (stereo unspecified)
not listed: [10] | [12] | [14] | [15] | [16] | [17] | [19] | [20]
inactive: all other assays above

CCN(CC)C(=S)[S-].CCN(CC)C(=S)[S-].[Zn+2]
inactive: [9] | [14] | [12]
active: [1] 0.481 µM | [2] 2.41 µM | [3] 9.69 µM | [19] 19.3 µM | [7] 3.21 µM | [13] 1.61 µM | [8] 4.54 µM | [10] 19.3 µM | [11] 13.7 µM

CCOCn1c(-c2ccc(Cl)cc2)c(C#N)c(Br)c1C(F)(F)F
inactive: [3] | [19] | [9] | [10] | [14] | [11] | [18]
active: [1] 34.4 µM | [2] 24.3 µM | [7] 22.9 µM | [13] 22.9 µM | [8] 10.2 µM

CCc1cc(OC)c(C[C@H](C)N)cc1OC
not listed: [10] | [16] | [17] | [18] | [19] | [20]
inactive: all other assays above

CCSC(C)CC1CC(=O)C(/C(CC)=N/OC/C=C/Cl)=C(O)C1 (stereo unspecified)
not listed: [17] | [19]
inactive: all other assays above

BrCCCBr
not listed: [4] | [5] | [6] | [12]
inactive: all other assays above

CC(C)(C)OO
not listed: [7] | [8] | [19] | [20]
inactive: all other assays above

CNC(=O)Oc1ccc(N(C)C)c(C)c1
active: [2] 24.3 µM | [5] 10.2 µM
not listed: [6] | [18] | [19] | [20]
inactive: all other assays above

O=C(CCl)C(Cl)Cl
active: [1] 19.5 µM | [2] 7.77 µM | [13] 13 µM | [16] 21.9 µM
not listed: [7] | [15] | [19] | [20]
inactive: all other assays above
